Compound activity (PubChem BioAssay)
Pf Dd2 growth: Plasmodium falciparum Dd2 growth inhibition; Potency, µM (highest dose often 28.9 µM), inactives show at the top dose activity, negative = inhibition, actives largely listed as inhibitors; actives 4.3% (n = 120,000); P. falciparum Dd2 growth, SYBR Green, 72 h; active means well fitted inhibition curve with a large enough effect;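 further: plate controls were DMSO vehicle for no effect and reference drug for full effect; nearly all actives have a fitted effect of over 65% in size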
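Infected erythrocytes (Dd2, 0.3% parasitemia, 2.5% hematocrit final) are added to compound in RPMI-1640/Albumax II medium, grown 72 h at 37C in low oxygen, then lysed with saponin/Triton-X containing SYBR Green and read by fluorescence.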
The depositor's hits bear a star; i = inactive; [ ] = dose if it differs, or a comment. Many of the other results were omitted from the sample, so hits are more common in it than they were. Potency means the concentration at half of the fitted maximal effect.

SMILES | Pf Dd2 growth
CCN(CC)C(=O)Cn1c(=O)cc(C)c2c(C)nn(C)c21 | i
CSc1cccc(NC(=O)N(C)CC2CCOCC2)c1 | -17%
CCN(Cc1ccccn1)C(=O)c1coc(COc2ccc3c(c2)OCO3)n1 | 6%
CC(C)C(=O)N1Cc2ccccc2CC2(CCCCN2Cc2cccnc2)C1 (configuration not stated) | 13µM*
O=C(CC1CCCC1)NCCC1CCN(C(=O)Nc2cc(F)ccc2F)CC1 | i
CCOC(=O)c1ccc(NC(=O)Cc2noc3ccc(C)cc23)cc1 | -5%
C=CCNC(=O)N[C@H]1CCN2C(=O)c3cc(-c4cccc(C)c4C)ccc3NC(=O)[C@@H]2C1 | -21%[44.1 µM]
CCN(CC)c1ccc(NC(=O)Cn2c3ncccc3c(=O)n2-c2ccccc2)c(C)c1 | 7%
O=C(Nc1cc(F)cc(C(F)(F)F)c1)N1CCCOC(Cn2cccn2)C1 (configuration not stated) | -5%
N[S+](=O)([O-])c1ccc2c(c1)OCCN(CCc1ccccc1)C2 | -4%[44.1 µM]
CN(CC1CCOCC1)C(=O)c1ccc(F)cc1Cl | i
COc1ccccc1CNC(=O)C1(CCO)CCN(Cc2ccccc2)C1 (configuration not stated) | i
COCCN[C@H]1[C@@H]2OC[C@@H](O2)[C@@H](NCc2ccc(-c3ccccc3)cc2)[C@@H]1O | 10µM*
COc1cc(NC(=O)C2CCN(c3nnc(C)c4c(C)n(-c5ccccc5)nc34)CC2)cc(OC)c1 | -16%
Cc1ccc(-c2cc(C(=O)N3CCN(S(=O)(=O)c4ccc(Br)s4)CC3)[nH]n2)c(C)c1 | 13µM*
CCn1cc(S(=O)(=O)c2cc(C)cc(C)c2)c(=O)c2cc(F)c(N3CCCC3)cc21 | i
Cc1nc(-c2ccco2)cc([C@H]2CN3CC[C@H]2C[C@@H]3CNCC2CCCCC2)n1 | 3.2µM*
COc1ccc(CN2CCCCC23Cc2ccccc2CN(C(=O)CCC(=O)O)C3)cc1 (configuration not stated) | -22%
O=C(c1cc(F)cc(F)c1)N1CC(c2nnc(-c3ccncc3)o2)C2(CCOCC2)C1 (configuration not stated) | -4%
CC1(C)[C@H](Cc2cc(COc3ccccc3)on2)C[C@@H]1NC(=O)NCc1ccccc1 | -1%[44.1 µM]
CN1CCN(C(=O)Cc2c[nH]c3ncc(-c4cccc(Cl)c4)cc23)CC1 | i
CN(C)C(=O)N1CCc2nc(-c3ccccc3)nc(-c3ccc(Cl)cc3)c2C1 | i
CCc1ccc(-n2c(=O)c3cccnc3n2CC(=O)Nc2cc(F)ccc2F)cc1 | 5µM*
COc1cccc(-c2noc(CC3CCN(C(=O)COc4cccc(C)c4)CC3)n2)c1 | -28%
CC(=O)NC1(C)CCN(Cc2ccc(-c3cccc4ncccc34)cc2)C1 (configuration not stated) | i
SMILES | Pf Dd2 growth
CCS(=O)(=O)N(C1CC1)C1CCOC2(CCN(C(=O)NCCc3ccccc3)CC2)C1 (configuration not stated) | i
COc1ccc(-c2[nH]ncc2CN2CCCCCNC(=O)[C@@H]3CCC[C@@H]32)cc1 | i
O=C(Nc1nnc(Cc2ccccc2)s1)C1CC(=O)N(c2n[nH]c3ccccc23)C1 (configuration not stated) | i
CC(=O)Nc1ccc(C2(C(=O)O)CCCCC2)cc1 | 3%
COc1ccc(CCC(=O)N2CCC(N3CC(OC)C34CCOCC4)CC2)cc1 (configuration not stated) | i
O=C(Nc1ccc(F)cc1Cl)C1CCN(c2ncnc3c2nc2n3CCCCC2)CC1 | 2.8µM*
Cc1ccc(CNC(=O)NC2CCN(C(=O)N3CC4CC(C3)[C@H]3CCCC(=O)N3C4)CC2)cc1 (some centres not stated) | i
CS(=O)(=O)N1CC2(CCCN2Cc2cccc(C(N)=O)c2)Cc2ccccc21 (configuration not stated) | 14µM*
Cc1noc(C2CC3(CCN(C(=O)Cn4nc(C(F)(F)F)cc4C)CC3)CN2C)n1 (configuration not stated) | 6%
O=C(c1ccc(C(F)(F)F)cc1)N1CCn2c(nnc2C2CCCNC2)C1 (configuration not stated) | -9%
CCNC(=O)[C@@H]1C[C@H](NC(=O)CSc2ccccc2)CN1C1CCCC1 | -7%
O=C1NC2(CCN(Cc3ccc(C(F)(F)F)cc3)C2)Oc2ccccc21 (configuration not stated) | i
CCc1noc(C)c1C(=O)N1CCc2c(nc(-c3ccccn3)[nH]c2=O)C1 | -13%
Nc1cccc(-c2cn(C[C@H]3CC4CCN3C[C@@H]4C(=O)Nc3ccccc3)nn2)c1 (some centres not stated) | 7.9µM*
CC(=O)N1Cc2ccccc2CC2(CCCN2Cc2ccccc2)C1 (configuration not stated) | -8%
